Calls of active or inactive are those of the source. How the source made its calls: active means hit-call score of the fitted dose curve at least 0.9, where 1 is the maximum; inactive means score below 0.9.
How the values were obtained:
[1] = ATG_CRE_CIS: Attagene CIS-FACTORIAL HepG2 Assay for human cAMP Responsive Element (CRE) binding protein 3 (AID 2282926); settings: HepG2 CRE cis-reporter, Attagene multiplexed mRNA; actives raise or lower the signal
Procedure, shortened: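 Transfected HepG2 were treated for 24 hours, then RNA was extracted and reporter cDNA amplified with sequence-specific primers. Labelled fragments were separated by capillary electrophoresis, and the CRE signal was fitted bidirectionally with DMSO as baseline.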

[2] = molecular target: CCAAT/enhancer-binding protein beta (Homo sapiens) (UniProt P17676); experiment: ATG_C_EBP_CIS: Attagene CIS-FACTORIAL HepG2 Assay for human CCAAT/Enhancer Binding Protein (C/EBP) beta (AID 2282927); settings: HepG2 Attagene cis-factorial transcription factor reporter; actives raise or lower the signal
Procedure, shortened: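 Changes in reporter mRNA, rather than exogenous chimeric receptor activity, reflect native C/EBP signalling in transfected HepG2 cells dosed for 24 h; transcripts are detected by RT-PCR and capillary electrophoresis.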

[3] = ATG_CMV_CIS: Attagene CIS-FACTORIAL HepG2 Assay for human CMV (Internal Marker) (AID 2282928); settings: HepG2 CMV promoter reporter, transcription factor profiling; actives raise or lower the signal;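 further: endpoint acts as a background internal control marker rather than a target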
Procedure, shortened: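 HepG2 cells transiently transfected with multiple cis-regulated reporter units; 24 h compound exposure. Reporter mRNA quantified by RT-PCR, 6-FAM primer-extension labeling, HpaI digestion and capillary electrophoresis; bidirectional fitting against DMSO baseline.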

[4] = ATG_DR4_LXR_CIS: Attagene CIS-FACTORIAL HepG2 Assay for human Liver X Receptor (LXR), DR4 submotif (AID 2282929); settings: HepG2 Attagene DR4 cis-reporter, mRNA transcription; actives raise or lower the signal
Procedure, shortened: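 After transient transfection with multiplexed cis-promoter reporter units, HepG2 cells received test chemicals for 24 h. Reporter mRNA induction, detected by fluorescence after RT-PCR and capillary electrophoresis, was scored relative to DMSO.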

[5] = ATG_AP_1_CIS: Attagene CIS-FACTORIAL HepG2 Assay for human Activator Protein 1 (AP-1) (AID 2282931); settings: HepG2 Attagene cis-factorial AP-1 reporter mRNA; actives raise or lower the signal
Procedure, shortened: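 After 24 h incubation with test chemical, RNA from transfected HepG2 cells was reverse-transcribed, amplified, fluorescently labelled and digested before capillary electrophoresis. Reporters were driven by cis-regulatory promoters; activity fitted bidirectionally versus DMSO.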

[6] = ATG_AP_2_CIS: Attagene CIS-FACTORIAL HepG2 Assay for human Activator Protein 2 (AP-2) (AID 2282932); settings: HepG2 AP-2 cis-reporter, Attagene transcription factor profiling; actives raise or lower the signal
Procedure, shortened: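 Step one: transient transfection of HepG2 with reporter transcription units. Step two: 24 h chemical exposure. Step three: RNA extraction, RT-PCR, labelled fragment analysis by capillary electrophoresis; DMSO serves as baseline.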

[7] = ATG_BRE_CIS: Attagene CIS-FACTORIAL HepG2 Assay for human Bone Morphogenetic Protein (BMP) Response Element (BRE) (AID 2282933); settings: HepG2 BMP response element reporter, Attagene transcription factor profiling; actives raise or lower the signal
Procedure, shortened: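 After a 24 h chemical treatment, transiently transfected HepG2 cells were lysed for RNA; reporter transcripts were quantified by fluorescent RT-PCR and capillary electrophoresis, normalised to DMSO.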

[8] = molecular target: Retinoic acid receptor alpha (Homo sapiens) (UniProt P10276); experiment: ATG_DR5_RAR_CIS: Attagene CIS-FACTORIAL HepG2 Assay for human Retinoic Acid Receptor Alpha (RARE), DR5 submotif (AID 2282934); settings: HepG2 Attagene cis-factorial RARE DR5 reporter, mRNA; actives raise or lower the signal;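 on AC50: reporter responds to endogenous RAR alpha beta and gamma in HepG2 not RARA alone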
Procedure, shortened: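 HepG2, transient cis-reporter transfection, 24 h exposure. mRNA readout: RT-PCR, FAM label, HpaI cut, capillary electrophoresis. DMSO baseline, gain/loss fitting.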

Measured: AC50

CCAAT/enhancer-binding protein beta (Homo sapiens), sequence (P17676 whole entry, looked up): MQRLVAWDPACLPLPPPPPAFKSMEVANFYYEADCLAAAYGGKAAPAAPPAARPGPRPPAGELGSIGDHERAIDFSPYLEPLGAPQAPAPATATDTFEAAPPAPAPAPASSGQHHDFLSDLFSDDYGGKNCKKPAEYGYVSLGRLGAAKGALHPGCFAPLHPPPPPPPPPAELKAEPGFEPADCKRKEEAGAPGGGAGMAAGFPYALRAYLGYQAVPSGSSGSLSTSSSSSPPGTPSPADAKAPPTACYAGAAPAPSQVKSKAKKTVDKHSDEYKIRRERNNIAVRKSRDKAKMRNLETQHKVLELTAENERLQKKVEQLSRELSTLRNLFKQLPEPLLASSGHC
Retinoic acid receptor alpha (Homo sapiens), sequence (P10276 whole entry, looked up): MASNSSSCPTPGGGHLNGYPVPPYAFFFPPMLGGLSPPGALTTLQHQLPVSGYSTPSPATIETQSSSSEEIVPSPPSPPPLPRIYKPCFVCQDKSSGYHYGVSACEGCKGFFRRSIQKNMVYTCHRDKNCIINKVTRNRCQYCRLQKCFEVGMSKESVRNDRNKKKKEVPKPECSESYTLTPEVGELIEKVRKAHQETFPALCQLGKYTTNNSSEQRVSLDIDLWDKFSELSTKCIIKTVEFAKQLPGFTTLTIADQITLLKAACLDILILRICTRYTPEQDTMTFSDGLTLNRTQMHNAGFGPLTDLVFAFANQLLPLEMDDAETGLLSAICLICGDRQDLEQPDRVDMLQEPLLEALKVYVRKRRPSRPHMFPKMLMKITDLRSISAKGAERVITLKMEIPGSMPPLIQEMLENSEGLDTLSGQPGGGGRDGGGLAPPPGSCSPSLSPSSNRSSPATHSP

CC(C)(C)c1cccc(O)c1
inactive: [1] | [2] | [3] | [4] | [5] | [6] | [7]

CCCCCCCC(=O)N(C)C
inactive: [1] | [2] | [3] | [4] | [5] | [6] | [7]

CCCC[N+](C)(CCCC)CCCC
inactive: [1] | [2] | [3] | [4] | [5] | [6] | [7]

CCCCCCCCCCCCCC(=O)OCC
inactive: [1] | [2] | [3] | [4] | [5] | [6] | [7] | [8]

CC(=O)CC(=O)N(C)C
inactive: [1] | [2] | [3] | [4] | [5] | [7]

c1ccc2scnc2c1
inactive: [1] | [2] | [3] | [4] | [5] | [6] | [7]

CN1CCc2cccc3c2[C@H]1Cc1ccc(O)c(O)c1-3
inactive: [1] | [2] | [6] | [7]
active: [3] 5.76 µM | [4] 18.8 µM | [5] 3.75 µM | [8] 1.67 µM

CC(C)(CO)CO
inactive: [1] | [2] | [3] | [4] | [5] | [6] | [7]

CC(=O)OCC=C(C)CCC=C(C)CCC=C(C)C
active: [3] 63.2 µM | [4] 33.4 µM | [5] 48.1 µM | [6] 145 µM
inactive: [1] | [2] | [7]

FC(F)(F)c1ccc(Cl)c(Cl)c1
inactive: [1] | [2] | [3] | [4] | [5] | [6] | [7]

COc1ccccc1NC(=O)CC(C)=O
inactive: [1] | [2] | [3] | [4] | [5] | [6] | [7] | [8]

Reference: PubChem BioAssay (EPA / NIEHS)
